Source: PubChem (Sanford-Burnham Center for Chemical Genomics)
CYP2C9 inhib = human CYP2C9 inhibition. CYP2C9 Supersomes, luciferin-H conversion, luminescence. inhibition, % at 5 µM. 96,000 compounds, 20% hits. AID 777;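 active = blocking of liver enzyme CYP2C9 beyond about 50% at 5 µM, limit read from the data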
Target sequence (P11712 whole entry, looked up): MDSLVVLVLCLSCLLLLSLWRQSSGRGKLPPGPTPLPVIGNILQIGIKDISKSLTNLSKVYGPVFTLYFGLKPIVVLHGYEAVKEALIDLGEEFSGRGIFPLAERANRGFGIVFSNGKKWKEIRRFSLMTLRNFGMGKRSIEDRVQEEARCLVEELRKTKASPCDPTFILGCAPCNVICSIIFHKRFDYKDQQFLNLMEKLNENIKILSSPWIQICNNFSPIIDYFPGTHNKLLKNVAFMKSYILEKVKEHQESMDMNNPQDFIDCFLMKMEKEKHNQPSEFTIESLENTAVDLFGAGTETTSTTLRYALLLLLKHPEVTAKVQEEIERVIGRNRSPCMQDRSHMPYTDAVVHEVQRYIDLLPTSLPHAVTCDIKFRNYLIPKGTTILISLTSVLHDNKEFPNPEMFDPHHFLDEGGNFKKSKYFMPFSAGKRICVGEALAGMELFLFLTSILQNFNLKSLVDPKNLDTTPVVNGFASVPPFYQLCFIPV
CYP2C19 inhib = inhibitors of human CYP2C19; P33261; CYP2C19 Supersomes, luciferin-H EGE luminescence, 30 min; inhibition, % at 5 µM; 96,000 compounds, 21% hits; AID 778;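 active = CYP2C19 inhibition above a set limit at 5 µM in the primary screen, cut at about 50% in these data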
CYP2C9 activ = increases human cytochrome P450 2C9 activity; 96,000 compounds, 1.4% hits; P11712; activation factor at 5 µM; AID 1024; recombinant CYP2C9, luciferin-H conversion, luminescence; stronger effect = higher value; factor 1 = untreated enzyme, 0 = blocked;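 active = activation factor of 2 or more for CYP2C9 at a 5 µM dose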
CYP2C19 activ = increases human CYP2C19 enzyme activity. P33261. recombinant CYP2C19, luciferin-H EGE luminescence; stronger effect = higher value; 0 = fully inhibited enzyme, 1 = untreated enzyme. activation factor at 5 µM. 96,000 tested, under 10 active. AID 1025;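 active = activation factor of at least 2 at 5 µM in the primary screen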
Of the large screens only hits and unclear results are named; the others gave an inactive call. Compounds with a hit are over-represented: about 31% of the library has one in this group of screens.

O=S1(=O)c2cccc3cccc(c23)N1Cc1nnc(-c2ccccc2Br)o1	CYP2C19 inhib 93
Cc1cc(Cl)ccc1OCCCC(=O)NCC1CCCO1 (stereo not given)	CYP2C9 activ 2.3
COC(=O)NCc1ccc(CNC(=O)OC)cc1	none
O=S(=O)(Nc1ccccc1N1CCCCC1)c1ccc(Cl)s1	CYP2C19 inhib 57
COc1ccc(N(CC(=O)O)S(=O)(=O)c2c(C)n[nH]c2C)cc1	none
COc1cc(-c2nnc3sc(Cc4ccccc4)nn23)cc(OC)c1OC	CYP2C9 inhib 52
CCCCn1nc(C(=O)N[C@@H](CCSC)c2nc3ccccc3[nH]2)c2ccccc2c1=O	CYP2C9 inhib 90.1, CYP2C19 inhib 62.1
CC(Sc1nnc(-c2ccc(Cl)cc2Cl)n1Cc1ccccc1)C(=O)Nc1nccs1 (stereo not given)	CYP2C9 inhib 54
CC(=O)c1c[nH]c(C(=O)NCC2CCCO2)c1 (stereo not given)	CYP2C19 inhib 68.8
CC(=O)NCCn1c(SCC#N)nc2ccccc2c1=O	none
O=C1COc2ccc3ccccc3c2CN1	none
Cc1cccc2cc(CN(Cc3ccco3)C(=O)c3ccncc3)c(=O)[nH]c12	CYP2C9 inhib 94, CYP2C19 inhib 98
COc1ccc(C2c3c(oc4ccc(Cl)cc4c3=O)C(=O)N2Cc2ccco2)cc1OC (stereo not given)	none
Cn1nc(C(F)(F)F)c(C(=O)Nc2ccc(F)cc2F)c1Oc1cccc(Cl)c1	none
Cc1cccc2cc(CN(CCCO)C(=O)Nc3cccc(Cl)c3)c(=O)[nH]c12	CYP2C9 inhib 81, CYP2C19 inhib 71
O=C(c1cccs1)c1ccc(-c2cccs2)s1	CYP2C9 inhib 74
CCCOc1ccccc1N1C(=O)CC(N2CCOCC2)C1=O (stereo not given)	none
CCOC(=O)N(C)OC(=O)Nc1ccc(Cl)c(Cl)c1	none
CC1(C)CC(=O)C(C=NCCCO)=C(O)C1	none
O=C1CC(N2CCCc3ccccc32)C(=O)N1c1ccccc1 (stereo not given)	none
CCCN=C(Nc1ccc(Cl)cc1)c1cccnc1	CYP2C19 inhib 53.5
COc1cc2c(cc1OC)CN(C(=O)c1cc(S(=O)(=O)N3CCOCC3)ccc1Cl)CC2	none
COc1cccc(C2CC(c3cccc(Br)c3)n3ncnc3N2)c1 (stereo not given)	CYP2C19 inhib 64
NS(=O)(=O)c1ccc(N2N=C(c3ccccc3)CC2c2ccc(F)cc2)cc1 (stereo not given)	CYP2C9 inhib 90.4
c1coc(Cn2c(-c3ccco3)nc3ccccc32)c1	none
COc1ccc(CCN2C(=O)C(O)=C(C(=O)c3ccco3)C2c2cccs2)cc1OC (stereo not given)	CYP2C9 inhib 53
COc1ccc2nc(N3CCC(C)CC3)c(C#N)cc2c1	none
CCNC(=O)/C=C1\NC(C)(C)Cc2c1ccc1ccccc21	CYP2C9 inhib 90, CYP2C19 inhib 83
CC1CN(C(=O)Cn2c(C(F)(F)F)nc3ccccc32)CC(C)O1 (stereo not given)	none
Cn1ccnc1SCC(=O)Nc1cc(C(F)(F)F)ccc1N1CCOCC1	none
CC1CCN(C(=O)CCCOc2cc(=O)n(C)c3ccccc23)CC1	CYP2C19 inhib 50
Cc1scc(C(=O)N/N=C/c2ccc(OCC(C)C)cc2)c1C	CYP2C9 inhib 82, CYP2C19 inhib 72
CCCc1cc(=O)[nH]c(SCC(=O)N(C)C2CCS(=O)(=O)C2)n1 (stereo not given)	none
COc1ccccc1-n1cnc2cc(NCc3cccs3)ccc21	CYP2C19 inhib 70
COc1ccc(-c2cc(C(F)(F)F)nc(SCC(=O)Nc3cc(C)on3)n2)cc1	none
Cc1ccc([N+](=O)[O-])cc1NC(=O)CN1CCC(C)CC1	none
O=C(CCN1CCc2ccccc2C1)Nc1cccc(F)c1	CYP2C19 inhib 92
Cc1oc(-c2ccccc2F)nc1CS(=O)(=O)CC(=O)N1CCCCCC1	CYP2C9 inhib 80.7
COc1cccc2cc(-c3nnc(SCC(=O)NCc4ccccc4)n3C)oc12	none
CC(=O)c1c(C(C)=O)c(C)n(Cc2ccc(Cl)cc2)c1C	CYP2C19 inhib 86
O=C(C1=COCCO1)N1CCN(C(c2ccccc2)c2ccccc2)CC1	CYP2C9 inhib 67.3
CCCCC1(C)OC(=O)C(=Cc2ccc(N(CC)CC)cc2)C(=O)O1 (stereo not given)	CYP2C19 inhib 54
O=C(O)c1cccnc1-c1ncccc1C(=O)O	none
O=C(CC1C(=O)N(c2ccccc2)C(=O)N1C1CCCCC1)Nc1ccccc1 (stereo not given)	CYP2C19 inhib 52
CCCSc1nc(N)nc(-c2cccs2)c1C#N	CYP2C9 inhib 72.6
O=C1CCC(/C=C/c2ccccc2)=NN1Cc1ccc(Cl)c(Cl)c1	CYP2C9 inhib 73.4
Cn1c(N2CCC(C(N)=O)CC2)nc2c1c(=O)n(Cc1cccc(Br)c1)c(=O)n2C	none
CCOC(=O)N1CCN(C(=O)/C(=C/c2ccc(OC)cc2)NC(=O)c2ccccc2)CC1	CYP2C9 inhib 77, CYP2C19 inhib 72
Cc1cc(C(=O)CSc2nnc(-c3ccc(OC(F)F)cc3)o2)c(C)n1Cc1cccs1	none
O=C(COc1ccc2ccccc2c1Br)Nn1cnnc1	CYP2C9 inhib 85, CYP2C19 inhib 98
O=C(CN(C(=O)c1ccccc1Cl)C1CCCCC1)Nc1ccc(Cl)c([N+](=O)[O-])c1	CYP2C9 inhib 75.2
CC(C)C(=O)NC(NCC1CCCO1)C(Cl)(Cl)Cl (stereo not given)	none
CCOc1ccccc1Nc1nc(N)nc(CSc2nncn2C)n1	none
COC(=O)C1C(=O)C2=C(CC1C)NC(=O)CC2c1cccc(C)c1 (stereo not given)	none
Clc1ccccc1CSc1nnc(-c2cccnc2)n1Cc1ccco1	CYP2C19 inhib 71
COc1ccccc1-n1cnnc1SCC(=O)NCc1cccs1	none
O=C(Nc1ccccc1)Nc1ccc(C(=O)N2CCOCC2)cc1	none
COc1ccc(N2CCN(C(c3nnnn3CCc3ccccc3)C(C)C)CC2)cc1 (stereo not given)	none
C/C(N)=C(/C#N)C(=O)CSc1nnc(COc2cc(C)ccc2C)o1	none
COc1ccc(N(C(=O)c2ccccc2OC(C)=O)C(C)C2CC2)cc1 (stereo not given)	none
CCn1nc(C)cc1-c1n[nH]c(=S)n1N	none
COCCCNC(=S)NNC(=O)c1cccnc1	none
CC(=O)Nc1ccccc1OCC(=O)c1cc(C)n(Cc2cccs2)c1C	CYP2C19 inhib 80.5
COc1cccc(CNc2nn[nH]n2)c1OC	none
O=C(CN1C(=O)CCSc2ccccc21)Nc1ccccc1	CYP2C9 inhib 70, CYP2C19 inhib 92
O=C(c1c(O)c2ccccc2oc1=O)C1CCCCC1	CYP2C9 inhib 65
COc1ccc(CN(C)C2CCCCC2)c(C)c1C	CYP2C19 inhib 76
N/C(=N\O)C1COc2ccccc2O1 (stereo not given)	none
COc1ccccc1OCc1ccc(C(=O)NCc2ccco2)o1	CYP2C19 inhib 76
